Active and inactive are the calls of the source.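 How the source made its calls, unless noted: active means normalized viability below 100% at a tested concentration; inactive means the rest.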
Columns and labels:
[1] = drug combination growth inhibition, ovarian cancer – cell-based, oncology-focused library, rucaparib conditional, profiling panel (AID 1508598); details: patient-derived ovarian cancer cells, CellTiter-Glo viability, 144 h, stronger effect = lower value
[2] = liver-stage malaria parasite load reduction – cell-based, known kinase inhibitor set, luminescence, hepatoma host viability (AID 624392; call rule not given here;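 further: infected cells incubated roughly two days before readout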); details: Plasmodium liver stage in hepatoma cells, luciferase luminescence, concentration not given here; liver cell % of control: measured here: host liver cell viability; parasite % of control: stronger effect = lower value
[3] = altered dexamethasone sensitivity, NF-kB reporter, cell-based, luciferase, IL-1B stimulus (AID 624486; call rule not given here;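 on percent of negative control (+Dex): 100% = mean signal of vehicle control wells on the plate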); details: IL-1B + dexamethasone, luminescence; percent of negative control (+Dex): actives lie on both sides, concentration not given here; z-score: measured here: IL-1B alone, no Dex
[4] = C. elegans survival during P. aeruginosa infection – whole organism (AID 651566; call rule not given here;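 further: tested at 14 µM; sign flipped so higher z means a lower ratio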); details: C. elegans killed by P. aeruginosa, survival ratio
[5] = pro-inflammatory signaling induction in mouse macrophages – cell-based, murine, luminescence (AID 652131; call rule not given here); details: murine macrophage pro-inflammatory reporter, stronger effect = higher value
[6] = MELAS cybrid and Rieske KO viability enhancers – cell-based, MELAS cybrids, Rieske KO mouse fibroblasts, CellTiter-Glo, primary screen (AID 1508586;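 active means mean z-score across replicates of 1.96 or higher in either the MELAS or the Rieske mutant cell line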;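 further: z relative to plate mean and SD of compound and empty wells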); details: low glucose
[7] = at 0.000305 µM, OCI-C5x cells, with rucaparib 10 µM, 100% = cells with rucaparib alone
[8] = at 0.000305 µM, OCI-C5x cells, without rucaparib
[9] = at 0.000305 µM, OCI-P5x cells, with rucaparib 20 µM, 100% = cells with rucaparib alone
[10] = at 0.000305 µM, OCI-P5x cells, without rucaparib
[11] = at 0.00122 µM, OCI-C5x cells, with rucaparib 10 µM, 100% = cells with rucaparib alone
[12] = at 0.00122 µM, OCI-C5x cells, without rucaparib
[13] = at 0.00122 µM, OCI-P5x cells, with rucaparib 20 µM, 100% = cells with rucaparib alone
[14] = at 0.00122 µM, OCI-P5x cells, without rucaparib
[15] = at 0.00488 µM, OCI-C5x cells, with rucaparib 10 µM, 100% = cells with rucaparib alone
[16] = at 0.00488 µM, OCI-C5x cells, without rucaparib
[17] = at 0.00488 µM, OCI-P5x cells, with rucaparib 20 µM, 100% = cells with rucaparib alone
[18] = at 0.00488 µM, OCI-P5x cells, without rucaparib
[19] = at 0.0195 µM, OCI-C5x cells, with rucaparib 10 µM, 100% = cells with rucaparib alone
[20] = at 0.0195 µM, OCI-C5x cells, without rucaparib
[21] = at 0.0195 µM, OCI-P5x cells, with rucaparib 20 µM, 100% = cells with rucaparib alone
[22] = at 0.0195 µM, OCI-P5x cells, without rucaparib
[23] = at 0.0781 µM, OCI-C5x cells, with rucaparib 10 µM, 100% = cells with rucaparib alone
[24] = at 0.0781 µM, OCI-C5x cells, without rucaparib
[25] = at 0.0781 µM, OCI-P5x cells, with rucaparib 20 µM, 100% = cells with rucaparib alone
[26] = at 0.0781 µM, OCI-P5x cells, without rucaparib
[27] = at 0.313 µM, OCI-C5x cells, with rucaparib 10 µM, 100% = cells with rucaparib alone
[28] = at 0.313 µM, OCI-C5x cells, without rucaparib
[29] = at 0.313 µM, OCI-P5x cells, with rucaparib 20 µM, 100% = cells with rucaparib alone
[30] = at 0.313 µM, OCI-P5x cells, without rucaparib
[31] = at 1.25 µM, OCI-C5x cells, with rucaparib 10 µM, 100% = cells with rucaparib alone
[32] = at 1.25 µM, OCI-C5x cells, without rucaparib
[33] = at 1.25 µM, OCI-P5x cells, with rucaparib 20 µM, 100% = cells with rucaparib alone
[34] = at 1.25 µM, OCI-P5x cells, without rucaparib
[35] = at 5 µM, OCI-C5x cells, with rucaparib 10 µM, 100% = cells with rucaparib alone
[36] = at 5 µM, OCI-C5x cells, without rucaparib
[37] = at 5 µM, OCI-P5x cells, with rucaparib 20 µM, 100% = cells with rucaparib alone
[38] = at 5 µM, OCI-P5x cells, without rucaparib

O=C(O)c1cc(I)ccc1NC(=O)[C@H](Cc1ccccc1)NCc1ccccc1
active: viability [1, 9] 98.3% | viability [1, 14] 99.9% | viability [1, 17] 98.6% | viability [1, 18] 97.1% | viability [1, 21] 95.6% | viability [1, 22] 99.8% | viability [1, 25] 97.8% | viability [1, 26] 92.4% | viability [1, 29] 95.5% | viability [1, 30] 85.4% | viability [1, 33] 80.7% | viability [1, 34] 77.5% | viability [1, 37] 73.4% | viability [1, 38] 81.4%
inactive: viability [1, 7] 126% | viability [1, 8] 116% | viability [1, 10] 102% | viability [1, 11] 129% | viability [1, 12] 111% | viability [1, 13] 107% | viability [1, 15] 133% | viability [1, 16] 118% | viability [1, 19] 119% | viability [1, 20] 116% | viability [1, 23] 124% | viability [1, 24] 116% | viability [1, 27] 134% | viability [1, 28] 111% | viability [1, 31] 132% | viability [1, 32] 115% | viability [1, 35] 126% | viability [1, 36] 112%

CCS(=O)(=O)c1ccc(OC)c(Nc2ncc(-c3cccc(C(C)=O)c3)o2)c1
-0.327: z-score ([6]; Rieske KO mouse fibroblast survival, CellTiter-Glo 72 h)
169%: liver cell % of control [2]
inactive: parasite % of control [2] 48.2% | percent of negative control (+Dex) [3] 87% | z-score [4] 0.56 | z-score [5] -0.091 | z-score ([6]; MELAS cybrid survival, CellTiter-Glo 48 h, stronger effect = higher value) 1.14
0.415: z-score [3]

Cc1cc2c(C(=O)NC[C@H](C)c3ccccc3)c(O)c(O)cc2c(O)c1-c1c(C)cc2c(C(=O)NC[C@H](C)c3ccccc3)c(O)c(O)cc2c1O
active: viability [1, 9] 99.3% | viability [1, 10] 89.3% | viability [1, 13] 98.5% | viability [1, 14] 89.2% | viability [1, 17] 97.9% | viability [1, 18] 91.4% | viability [1, 22] 91.3% | viability [1, 26] 95.4% | viability [1, 29] 96.3% | viability [1, 30] 93.3% | viability [1, 33] 99.6% | viability [1, 34] 91.3% | viability [1, 35] 15.2% | viability [1, 36] 17.1% | viability [1, 37] 2.71% | viability [1, 38] 9.17%
inactive: viability [1, 7] 120% | viability [1, 8] 108% | viability [1, 11] 132% | viability [1, 12] 116% | viability [1, 15] 128% | viability [1, 16] 110% | viability [1, 19] 124% | viability [1, 20] 116% | viability [1, 21] 102% | viability [1, 23] 122% | viability [1, 24] 110% | viability [1, 25] 105% | viability [1, 27] 119% | viability [1, 28] 106% | viability [1, 31] 123% | viability [1, 32] 106%

COc1ccc(C2=N[C@H](c3ccc(Cl)cc3)[C@@H](c3ccc(Cl)cc3)N2C(=O)N2CCNC(=O)C2)c(OC(C)C)c1
active: viability [1, 9] 88.9% | viability [1, 10] 86.6% | viability [1, 13] 93.4% | viability [1, 14] 85.3% | viability [1, 17] 95.4% | viability [1, 18] 90.1% | viability [1, 21] 96.3% | viability [1, 22] 86.4% | viability [1, 25] 86.1% | viability [1, 26] 78.2% | viability [1, 29] 64.3% | viability [1, 30] 56.8% | viability [1, 33] 98.1% | viability [1, 34] 98% | viability [1, 37] 94.1% | viability [1, 38] 98.2%
inactive: viability [1, 7] 112% | viability [1, 8] 103% | viability [1, 11] 118% | viability [1, 12] 101% | viability [1, 15] 130% | viability [1, 16] 112% | viability [1, 19] 127% | viability [1, 20] 105% | viability [1, 23] 120% | viability [1, 24] 111% | viability [1, 27] 111% | viability [1, 28] 107% | viability [1, 31] 114% | viability [1, 32] 102% | viability [1, 35] 182% | viability [1, 36] 137%

C[C@@H]1C[C@H]2[C@@H]3CCC4=CC(=O)C=C[C@]4(C)[C@]3(F)[C@H](O)C[C@]2(C)[C@]1(O)C(=O)CO
inactive: viability [1, 7] 111% | viability [1, 8] 118% | viability [1, 9] 107% | viability [1, 10] 121% | viability [1, 11] 117% | viability [1, 12] 125% | viability [1, 13] 110% | viability [1, 14] 123% | viability [1, 15] 102% | viability [1, 16] 116% | viability [1, 17] 112% | viability [1, 18] 115% | viability [1, 19] 111% | viability [1, 20] 117% | viability [1, 21] 108% | viability [1, 22] 114% | viability [1, 23] 108% | viability [1, 24] 107% | viability [1, 25] 100% | viability [1, 26] 110% | viability [1, 27] 111% | viability [1, 28] 109% | viability [1, 29] 104% | viability [1, 30] 108% | viability [1, 31] 109% | viability [1, 32] 116% | viability [1, 34] 101% | viability [1, 35] 117% | viability [1, 36] 108%
active: viability [1, 33] 95.5%
